Most compounds without a hit are left out; they make up all but 11% or so of the library.
VP16 counter = inhibits Gal4-VP16 luciferase reporter, ROR gamma counter-screen. Drosophila S2 Gal4-VP16 UAS-luciferase, luminescence, 20 h. Potency, µM (highest dose often 53.6 µM), inactives show at the top dose activity, negative = inhibition, most hits filed as inhibitors. actives 3.5% (n = 310,000);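 further: Gal4-VP16 expression switched on by copper sulfate through the metallothionein promoter; potency means the concentration at half of the fitted maximal effect; on the % scale 0 is the no-effect control and ±100 the full control effect; nearly all actives have a fitted effect of over 50% in size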
RORgamma inh = blocks mouse ROR gamma transcriptional activity; AID 2551; Potency, µM (titrated, usually from 53.6 µM), without a hit: at the highest dose activity change, negative = inhibition, actives largely listed as inhibitors; actives 5.4% (n = 310,000); P51450; Drosophila S2 Gal4-RORgamma UAS-luciferase reporter, 20 h; further: potency means the concentration at half of the fitted maximal effect; on the % scale 0 is the no-effect control and ±100 the full control effect; nearly all actives have a fitted effect of over 60% in size
Target sequence (P51450 whole entry, looked up, the tested form may be a part): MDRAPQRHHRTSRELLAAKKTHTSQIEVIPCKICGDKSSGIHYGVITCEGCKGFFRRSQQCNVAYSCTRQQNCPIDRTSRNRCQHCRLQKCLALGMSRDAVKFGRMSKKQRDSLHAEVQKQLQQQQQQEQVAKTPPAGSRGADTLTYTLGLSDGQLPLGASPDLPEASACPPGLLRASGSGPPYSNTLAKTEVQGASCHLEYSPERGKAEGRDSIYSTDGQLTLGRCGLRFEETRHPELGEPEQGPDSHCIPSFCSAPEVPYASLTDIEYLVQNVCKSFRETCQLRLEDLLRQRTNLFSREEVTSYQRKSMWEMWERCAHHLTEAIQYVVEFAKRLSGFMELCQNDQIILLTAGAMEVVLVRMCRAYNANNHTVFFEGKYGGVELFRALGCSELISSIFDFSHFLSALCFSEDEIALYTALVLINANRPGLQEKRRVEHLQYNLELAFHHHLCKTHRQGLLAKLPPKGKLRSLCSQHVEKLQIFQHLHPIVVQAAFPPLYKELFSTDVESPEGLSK
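A Gal4/UAS one-hybrid system in insect cells: metallothionein-promoter Gal4–ROR gamma fusion plus Photinus luciferase reporter. Copper sulfate 700 uM final, 20 hr ambient incubation, luminescent detection after 10 min with reagent.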
MCF10A rereplic = induces DNA re-replication in MCF 10a normal breast cells | AID 624296 | MCF 10A DNA re-replication, Hoechst nuclear intensity, 48 h | actives 2.9% (n = 350,000) | Potency, µM (titrated, usually from 46.1 µM), for the others: top-dose activity, positive = re-replication, most hits filed as activators; further: potency means the concentration at half of the fitted maximal effect; % of control where 0% means no effect; nearly all actives have a fitted effect of over 50% in size
IL-1B inflam inh = blocks inflammasome-driven IL-1 beta release. THP-1 LPS/ATP IL-1B secretion, AlphaLISA, 16 h; active compounds read low. activity change, % at 57.5 µM. actives 4.7% (n = 360,000). AID 743279; in the data active means activity change below about -50%; inconclusive means mostly about -30% to -49%; further: on the % scale 0 is the no-effect control and ±100 the full control effect
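Secreted IL-1B measured by AlphaLISA bead assay after 16 h compound exposure of THP-1 cells; compounds (final up to 57.5 uM) added 1 h before LPS (250 ng/mL) and ATP (1.25 mM) stimulation; lower signal means less secretion.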
SW480 rereplic = induces DNA re-replication in SW480 colon adenocarcinoma cells; SW480 DNA re-replication, Hoechst DNA content imaging, 48 h; Potency, µM (series often up to 46.1 µM), for inactives: top-dose re-replication activation, most hits filed as activators; actives 1.8% (n = 340,000); further: potency means the concentration at half of the fitted maximal effect; % of control where 0% means no effect; nearly all actives have a fitted effect of over 55% in size
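Quantitative HTS format with DMSO vehicle controls; 48 hr drug incubation at 37 C, then 40 min Hoechst staining and scanning imager measurement at 405 nm excitation.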
An asterisk follows results filed as active; i = inactive; ? = inconclusive; · = no result shown; ! = a repeat was not active; [ ] = dose if it differs, or a comment. Unless noted, the call rests on the fitted dose curve; in most records, active means well fitted curve in the direction sought with a large enough effect; inconclusive means small, poorly fitted or top-dose-only effect, or another doubt; inactive means no such curve, though single readings can be large; an effect the other way counts as inactive or inconclusive.

SMILES	VP16 counter	RORgamma inh	MCF10A rereplic	IL-1B inflam inh	SW480 rereplic
COc1ccc(CN2CCN(C(=O)c3ccccc3C(=O)c3ccccc3)CC2)cc1OC	·	·	-5.7%	8.5	-3.7%
O=C1c2ccccc2C(c2nnnn2Cc2ccccc2)N1Cc1cccs1 (stereo not given)	·	·	·	-0.4	·
COc1ccc(NC(=O)C#Cc2ccccc2)cc1OC	10.4%	1.8%	9.8%	-70.8*	26.8%
O=C(Nc1cccc(Cl)c1)c1ccc(F)c(S(=O)(=O)N2CCN(c3ccccn3)CC2)c1	-2.9%	?	23.1µM*!	-3.8	-0.5%
COC(=O)c1ccc(/C=C/c2c(-c3ccc(OC)cc3)oc3ccc(N4CCOCC4)cc23)cc1	-8.8%	3.9%	?	-6.4	?
CC1CCCC(C)N1C(=O)Cn1cc(/C=C2/C(=O)Nc3ccccc32)c2ccccc21 (stereo not given)	-1.2%	11.9%	-4.7%	-54.6*	-1.3%
CC(=O)C[C@H](O)CC(=O)[C@@H]1OC(=O)CCCCCCCCc2ccccc21	·	·	13.2%	-14.3	3.2%
CC1(c2nc3ccccc3[nH]2)c2ccccc2C(=O)N1Cc1ccccc1 (stereo not given)	·	·	·	0.0	·
CCN(C(=O)COC(=O)CCc1ccc(OC)cc1)c1c(N)n(Cc2ccccc2)c(=O)[nH]c1=O	·	·	-0.8%	-1.5	-6.8%
CC12CCC(=O)N1C(C(=O)OCc1c(Cl)cccc1Cl)CS2 (stereo not given)	1.7%	-29.1%	0.2%	-13.2	0.9%
CCOC(=O)C1CCCN(C(=O)C(CCSC)NC(=O)COc2ccccc2)C1 (stereo not given)	·	·	0.1%	-2.0	-8.8%
COCC(=O)Nc1cc(Sc2ccccc2)ccc1N=C(NC(=O)OC)NC(=O)OC	-8.7%	30.2%	7.5µM*	·	16.8µM*
Cc1ccc2c(C)cc(=S)[nH]c2c1	?	3.98µM*	-1.8%	38.5	-4.7%
Cn1cccc1/C=N/NC(=O)c1sc2cc(Cl)ccc2c1Cl	0.562µM*	0.708µM*	·	·	·
Cc1cc(C)cc(OCc2ccc(C(=O)N3N=C(C(F)F)CC3(O)C(F)F)o2)c1 (stereo not given)	?	?	23.1µM*	0.0	5.5%
c1cc(C2OCCO2)cs1	·	·	·	10.9	·
O=[N+]([O-])c1ccc(N/N=C/c2cccc(O)c2O)c(S(=O)(=O)N2CCOCC2)c1	-8.8%	-7.9%	21.6%	27.2	4.11µM*
COc1ccccc1/C=C\C(=O)OC[C@@H]1CCCN2CCCC[C@H]12	-1.2%	-0.3%	·	·	·
N#C/C(=C(/O)COC(=O)c1cccnc1Cl)c1nc2ccccc2[nH]1	?	7.94µM*	12.5%	58.8	-7.3%
COc1cccc(CNc2nc3cc(-c4cccc(C(F)(F)F)c4)sc3c(=O)n2C)c1	·	·	·	37.4	·
CCN1C(=O)[C@H]2[C@H]3[C@H](O)[C@H](O)C/C(=N/OCc4ccccc4)[C@@H]3CC[C@@H]2C1=O	-8.1%[10 µM]	37.0%[10 µM]	·	·	·
Cc1noc(C)c1COc1ccc(C(=O)Nc2ncccc2O)cc1	·	·	5.6%	17.5	-0.9%
O=c1[nH]c(C2CCN(S(=O)(=O)c3ccc(C(F)(F)F)cc3)CC2)nc2c1nnn2Cc1ccc(F)cc1	-16.5%	?	17.5%	-57.4*	?
O=C(/C=C/c1ccccc1)NC(NC(=S)Nc1cccc(O)c1)C(Cl)(Cl)Cl (stereo not given)	?	8.3%	?	-116.7*	-15.3%
O=C(NC(=S)NCc1ccccc1)c1ccc(Br)cc1	·	·	?	4.1	-74.0%
SMILES	VP16 counter	RORgamma inh	MCF10A rereplic	IL-1B inflam inh	SW480 rereplic
COc1ccc(NS(=O)(=O)c2csc(C(N)=O)c2)cc1	1.9%	15.7%	10.0%	59.2	15.7%
CC(NC(=S)Nc1ccc(F)cc1)C(c1cccs1)N1CCOCC1 (stereo not given)	?	3.98µM*	-4.9%	-3.6	16.6%
O=C(N/N=C/c1ccccn1)c1cc(C2CC2)nc2ccccc12	12.6µM*	10µM*	9.3%	-102.1*	?
Cc1ccc(S(=O)(=O)CCc2nnc(NC(=O)c3cnccn3)s2)cc1	0.1%	-18.1%	-4.2%	6.3	-9.5%
c1coc(CNc2ncnc3sc4c(c23)CCCCC4)c1	7.1%	-18.4%	3.7%	-2.8	0.9%
Cc1ccc(CSc2nnc(-c3cccc(S(=O)(=O)N4CCOCC4)c3)n2C2CCCC2)cc1	-20.0%	43.7%	?	-55.2*	3.0%
Cc1cc(C)c(OCC(=O)N/N=C/c2ccc3c(c2)OCO3)c(C)c1	?	-36.3%	2.91µM*	7.3	?
O=C1C=CC(=O)N1c1ccc(OC(F)F)cc1	4.47µM*	6.31µM*	?	-91.4*	23.1µM*
O=C(COc1ccccc1)Nc1nnc(-c2ccccc2)o1	10µM*	10µM*	14.3%	9.9	8.4%
Cc1ccccc1NC(=S)NC(C)C(c1cccs1)N1CCOCC1 (stereo not given)	22.4µM*	2.82µM*	0.0%	9.7	-4.9%
COc1ccc(-c2oc3ccc(N4CCOCC4)cc3c2C#Cc2ccc(N)cc2)cc1	·	·	5.8µM*	46.6	?
C/C(=N\OCC(=O)N/N=C/c1ccccc1O)c1cccs1	2.24µM*	1.12µM*	16.3%	247.2	?
O=S1(=O)N=C(N/N=C/c2ccc(Br)o2)c2ccccc21	14.1µM*	6.31µM*	?	-14.9	-7.4%
CC1=CC(C)(C)Nc2ccc(Cc3ccc4c(c3)C(C)=CC(C)(C)N4)cc21	-23.1%	14.5%	29.1µM*	-5.5	0.7%
Cc1nn(-c2ccccc2)c(Cl)c1/C=N/NC(=O)c1ccco1	-1.6%	22.0%	10.9%	6.1	-0.7%
Cc1nc(NCc2cccnc2)c2c3c(sc2n1)CC(C)CC3 (stereo not given)	1.78µM*	0.708µM*	?	-4.5	?
NC(=O)n1c(O)c(C(=O)c2cccs2)c2cc(Cl)ccc21	-3.3%	-8.4%	?	·	2.2%
Cc1cc(Nc2cccc(Cl)c2)nc(-c2ccccc2O)n1	-8.7%	31.3%	?	?	29.1µM*
O=C(CCCN1C(=O)/C(=C\c2cccs2)SC1=S)NNC(=O)c1cccnc1	?	5.62µM*	-14.4%	-1.9	-17.3%
CC(C)c1ccccc1OCCNC(=O)c1cncc(Br)c1	-19.3%	31.1%	2.7%	-65.6*	-8.6%
O=C(O)CNC(=O)c1ccc(OC(F)F)cc1	-3.5%	-8.1%	26.3%	7.5	-7.9%

Compound activity as filed in PubChem.
